From PubChem BioAssay (NCI)
The panel holds about 83,000 compounds, 20% with a hit somewhere; the sample as a whole holds those more often.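 96-well plates, one dose, 48 hours. Percent growth reported; active if below 10.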 A number with no mark means an inactive call.

Tested on: SK-OV-3 ovarian
Assay: NCI-60 one-dose screen, 48 h (100 = growth as untreated, 0 = no growth, -100 = all killed)
Conditions: 10 µM unless noted

Compound | growth
NS(=O)(=O)c1ccc(Nc2nc(N/N=C/c3ccc(F)cc3)nc(Nc3ccccc3)n2)cc1 | 71.2%
COc1ccc(-c2cc(-c3ccc(Cl)cc3)nc3nc(N)nn23)cc1 | 119%
COc1ccc(Cn2cc3c(c2-c2cc(OC)c(OC)c(OC)c2)CCCc2cnoc2-3)cc1 | 58%
CN(c1ccc(F)cc1)S(=O)(=O)c1ccc(-c2cnc(C3CC3)o2)cc1 | 72.1%
COC[C@]12CC[C@@H](C)[C@H](C)[C@H]1C1=CC[C@@H]3[C@@]4(C)CCCNC(C)(C)[C@@H]4CC[C@@]3(C)[C@]1(C)CC2 | 85.4%
C=C(C)[C@@H]1CC[C@]2(C(=O)ON)CC[C@]3(C)[C@H](CC[C@@H]4[C@@]5(C)C/C(=C/c6ccc(Br)cc6)C(=O)C(C)(C)[C@@H]5CC[C@]43C)[C@@H]12 | 98.6%
CN(c1ccc(Br)cc1)S(=O)(=O)c1ccc(-c2cnc(C3CC3)o2)cc1 | 73.7%
CCCCCCNC(=O)Oc1ccc(/C(=C(\C)c2ccc(Cl)cc2)c2ccc(OCCN(C)C)cc2)cc1 | 94.4%
C=C(C)[C@@H]1CC[C@]2(COS(C)(=O)=O)CC[C@]3(C)[C@H](CC[C@@H]4[C@@]5(C)CCCNC(C)(C)[C@@H]5CC[C@]43C)[C@@H]12 | 107%
O=C(NNc1nc2cc(F)ccc2n2cncc12)c1cnccn1 | 28.4%
CN1CCN(c2ccc3c(C(N)=O)c(NC(=O)c4ccc(C(C)(C)C)cc4)sc3c2)CC1 | 107%
